Test results as given in ChEMBL document CHEMBL1157539, “Thousands of chemical starting points for antimalarial lead identification” (Nature, 2010).

What was measured:
Format in all cases: functional
Plasmodium falciparum [1] = assay: GSK_TCMDC: Inhibition of Plasmodium falciparum 3D7 in whole red blood cells, using parasite LDH activity as an index of growth. Test compounds present at 2uM
Plasmodium falciparum [2] = assay: GSK_TCMDC: Inhibition of Plasmodium falciparum Dd2 in whole red blood cells, using parasite LDH activity as an index of growth. Test compounds present at 2uM
HepG2 = assay: GSK_TCMDC: Percent inhibition of human HepG2 cell line. Test compounds present at 10uM.

## Cc1cccc2nc(-c3cccc(-c4ccc(NC(=O)COc5ccccc5C(N)=O)cc4)c3)[nH]c12
Plasmodium falciparum [1]
  Inhibition: 100%
Plasmodium falciparum [2]
  Inhibition: 47%
HepG2
  Inhibition: 18%

## Cc1ccc(NC(=O)c2ccc(-c3cc4cc(Cl)c(Cl)cc4[nH]3)cc2)cc1OCCN1CCCC1.O=C(O)C(F)(F)F
Plasmodium falciparum [1]
  Inhibition: 100%
Plasmodium falciparum [2]
  Inhibition: 90%
HepG2
  Inhibition: 7%

## CCOc1cc(C)ccc1C1CCN(CCCCNC(=O)c2nc(-c3ccc(C(F)(F)F)cc3)[nH]c2C)CC1.Cl
Plasmodium falciparum [1]
  Inhibition: 100%
Plasmodium falciparum [2]
  Inhibition: 98%
HepG2
  Inhibition: 30%

## O=C(Nc1cccc(C(F)(F)F)c1)N1CCOC(CCN2CCC3(CCc4ccccc43)CC2)(c2ccc(Cl)c(Cl)c2)C1 (centres undefined)
Plasmodium falciparum [1]
  Inhibition: 99%
Plasmodium falciparum [2]
  Inhibition: 70%
HepG2
  Inhibition: 31%

## O=C(Nc1ccc(Br)c(Cl)c1)c1cc([N+](=O)[O-])cc2cn[nH]c12
Plasmodium falciparum [1]
  Inhibition: 99%
Plasmodium falciparum [2]
  Inhibition: 63%
HepG2
  Inhibition: 49%

## COc1cccc(NC(=O)Nc2ccc(-c3oc(C(=O)NCC(c4ccccc4)N(C)C)cc3-c3ccncc3)cc2)c1.O=C(O)C(F)(F)F (centres undefined)
Plasmodium falciparum [1]
  Inhibition: 100%
Plasmodium falciparum [2]
  Inhibition: 99%
HepG2
  Inhibition: 6%

## O=C(Nc1cccc([N+](=O)[O-])c1)Nc1cccc(C(F)(F)F)c1
Plasmodium falciparum [1]
  Inhibition: 92%
Plasmodium falciparum [2]
  Inhibition: 81%
HepG2
  Inhibition: 0%

## CC(C)N1CCN(C(CN2CCN(CCCOc3ccc4nonc4c3)CC2)c2ccc(F)cc2)CC1.Cl (centres undefined)
Plasmodium falciparum [1]
  Inhibition: 97%
Plasmodium falciparum [2]
  Inhibition: 40%
HepG2
  Inhibition: 0%

## COCCNCc1ccc(-c2ccccc2CNC2CCN(Cc3ccccc3)CC2)cc1.O=C(O)C(F)(F)F
Plasmodium falciparum [1]
  Inhibition: 97%
Plasmodium falciparum [2]
  Inhibition: 28%
HepG2
  Inhibition: 17%

## CCN(CC)c1ccccc1CNC(=O)c1cc(Cl)c(N)cc1OC
Plasmodium falciparum [1]
  Inhibition: 97%
Plasmodium falciparum [2]
  Inhibition: 94%
HepG2
  Inhibition: 6%

## CNC(=O)c1ccccc1Nc1nc(Nc2cccc(CS(C)(=O)=O)c2)ncc1C.O=CO
Plasmodium falciparum [1]
  Inhibition: 97%
Plasmodium falciparum [2]
  Inhibition: 95%
HepG2
  Inhibition: 74%

## Cc1cccc2nc(-c3cccc(-c4ccc(NC(=O)CN5CCOCC5)cc4)c3)[nH]c12
Plasmodium falciparum [1]
  Inhibition: 94%
Plasmodium falciparum [2]
  Inhibition: 12%
HepG2
  Inhibition: 59%

## O=C(Nc1ccc(-c2cccc(-c3nc4cc(C(F)(F)F)ccc4[nH]3)c2)cc1)c1csnn1
Plasmodium falciparum [1]
  Inhibition: 98%
Plasmodium falciparum [2]
  Inhibition: 25%
HepG2
  Inhibition: 42%

## Cc1ccc(-c2csc(C)n2)c(C)c1
Plasmodium falciparum [1]
  Inhibition: 98%
Plasmodium falciparum [2]
  Inhibition: 0%
HepG2
  Inhibition: 12%

## Cc1nc2nc(N)nc(N)c2c(C)c1Cc1ccc(C(N)=O)cc1.Cl
Plasmodium falciparum [1]
  Inhibition: 97%
Plasmodium falciparum [2]
  Inhibition: 0%
HepG2
  Inhibition: 55%

## CCc1ccc(C2CCN(CCCCNC(=O)c3ccc(NC(=O)c4ccc(Cl)cc4)cc3)CC2)c(OCC(=O)OC)c1
Plasmodium falciparum [1]
  Inhibition: 95%
Plasmodium falciparum [2]
  Inhibition: 12%
HepG2
  Inhibition: 32%

## O=C(/C=C/c1ccc(Cl)c(Cl)c1)NCCCCCCN1CCCN(C(=O)Nc2ccc(Cl)c(C(F)(F)F)c2)CC1
Plasmodium falciparum [1]
  Inhibition: 100%
Plasmodium falciparum [2]
  Inhibition: 24%
HepG2
  Inhibition: 25%

## NCCNC(=O)c1ccc(-c2cnc3[nH]cc(-c4ccc(C(N)=O)cc4)c3c2)cc1
Plasmodium falciparum [1]
  Inhibition: 99%
Plasmodium falciparum [2]
  Inhibition: 98%
HepG2
  Inhibition: 2%

## Cc1cccc(C(=O)NCCCN2CCC(NC(=O)/C=C/c3ccc(Cl)c(Cl)c3)CC2)c1.O=C(O)C(F)(F)F
Plasmodium falciparum [1]
  Inhibition: 98%
Plasmodium falciparum [2]
  Inhibition: 23%
HepG2
  Inhibition: 39%

## Cc1cc(N/N=C/c2ccccc2[N+](=O)[O-])c2cccc(C)c2n1
Plasmodium falciparum [1]
  Inhibition: 99%
Plasmodium falciparum [2]
  Inhibition: 100%
HepG2
  Inhibition: 0%

## CCCCSc1nc2c(c(=O)n1Cc1ccco1)C1(CCCCC1)Cc1ccccc1-2
Plasmodium falciparum [1]
  Inhibition: 96%
Plasmodium falciparum [2]
  Inhibition: 78%
HepG2
  Inhibition: 13%

## Cl.Cl.N=C(N)c1cccc(-c2cc(-c3cccc(C(=N)N)c3)on2)c1
Plasmodium falciparum [1]
  Inhibition: 96%
Plasmodium falciparum [2]
  Inhibition: 78%
HepG2
  Inhibition: 8%

## O=C(Nc1cccc(-c2csc(-c3nc4ccccc4[nH]3)c2)c1)c1ccncc1
Plasmodium falciparum [1]
  Inhibition: 100%
Plasmodium falciparum [2]
  Inhibition: 61%
HepG2
  Inhibition: 64%

## C=CCOC(=O)N1CCC(CNCc2ccc(-c3cccc(-c4nc5cccc(C)c5[nH]4)c3)cc2)C1.O=C(O)C(F)(F)F (centres undefined)
Plasmodium falciparum [1]
  Inhibition: 100%
Plasmodium falciparum [2]
  Inhibition: 99%
HepG2
  Inhibition: 25%

## CN(C)Cc1cccc(CNC(=O)c2sccc2OCc2ccc(Cl)cc2)c1
Plasmodium falciparum [1]
  Inhibition: 90%
Plasmodium falciparum [2]
  Inhibition: 88%
HepG2
  Inhibition: 7%

## CCCCC1=CC2C(=O)C(C(=O)OC)=CN=C2C=C1OCc1ccccc1 (centres undefined)
Plasmodium falciparum [1]
  Inhibition: 99%
Plasmodium falciparum [2]
  Inhibition: 98%
HepG2
  Inhibition: 7%

## CC(C)CNCc1cccc(-c2cccc(CNC3CCN(Cc4ccccc4)CC3)c2)c1.O=C(O)C(F)(F)F
Plasmodium falciparum [1]
  Inhibition: 100%
Plasmodium falciparum [2]
  Inhibition: 99%
HepG2
  Inhibition: 32%

## CO/C(=C\C=C\c1cc2cc(Cl)c(Cl)cc2[nH]1)C(=O)NCCCN1CCN(c2cccc(OCC(=O)Nc3cccc(C(=O)c4ccccc4)c3)c2)CC1
Plasmodium falciparum [1]
  Inhibition: 94%
Plasmodium falciparum [2]
  Inhibition: 88%
HepG2
  Inhibition: 48%
